Data published in PubChem BioAssay AID1043 (National Center for Advancing Translational Sciences (NCATS), 2008).
Inconclusive results are not listed. Calls of active or inactive are those of the source. Calls come from the whole dose curve.

Experiment: H358 Cell Viability Secondary Assay for qHTS Assay for Epigenetic Modulators
Settings: H358 NSCLC viability, MTS absorbance, 4 days
Text: NIH Molecular Libraries Screening Centers Network [MLSCN] NIH Chemical Genomics Center [NCGC] MLSCN Grant: 1 X01 MH079860-01 Assay Provider: Elisabeth D. Martinez, University of Texas SW Medical Center NCGC Assay Overview: This secondary assay characterizes selected actives identified in the qHTS of the Locus Derepression (LDR) assay (PubChem AID 597). The LDR assay detects the derepression of a GFP reporter that is stably integrated in a region of the genome of murine c127i mammary cells that is presumably silenced. Compounds that cause derepression of the locus to express GFP are identified by enumerating GFP positive cells using a laser-scanning microplate cytometer. Selected LDR actives were assayed for killing of H358 non-small cell lung carcinoma (NSCLC) cells. Certain epigenetic drugs, like histone deacetylase inhibitors, can block cancer cell growth. H358 cell viability was measured using Cell Titer 96 AQueous One (Promega), an assay which detects the ability of metabolically active cells to reduce a tetrazolium salt substrate (MTS), into a soluble formazan product that can be measured by colorimetry.
NCGC Assay Protocol Summary Viability assays: H358 cells were plated in 96-well flat bottom tissue culture dishes (Corning) and grown overnight at 37 C and 5% CO2, then treated with increasing concentrations of compounds, incubated for four days, and assayed for viability using the Cell Titer 96 AQueous One kit (Promega) according to the manufacturer's protocol. Absorbance at 490 nm and 650 nm (reference) was measured by a Spectra Max (Molecular Devices). Data were normalized to the untreated control (100% viability). Each cell line was tested in one or two independent assays, each containing 4 or 8 replicates. For further details, see R.L. Johnson, W. Huang, A. Jadhav, C.P. Austin, J. Inglese, E.D. Martinez, A Quantitative High-Throughput Screen Identifies Potential Epigenetic Modulators of Gene Expression, Analytical Biochemistry (2007), doi: 10.1016/j.ab.2007.12.028

SMILES	Potency	outcome
CC(C)C(=O)NC(c1ccco1)c1ccc2cccnc2c1O (centres undefined)	500 nM (active)	
CC(C)C(=O)NC(c1ccc(N(C)C)cc1)c1ccc2cccnc2c1O (centres undefined)	200 nM (active)	
CC(/C=C/C(=O)NO)=C\[C@@H](C)C(=O)c1ccc(N(C)C)cc1	40 nM (active)	
O=C(CSc1cccc2cccnc12)NCc1ccccc1		inactive
COc1ccc(C(NC(=O)C(C)C)c2ccc3cccnc3c2O)cc1 (centres undefined)	200 nM (active)	
CN1CCN(Cc2cc(Cl)c3cccnc3c2O)CC1	2000 nM (active)	
CC(C)C(=O)NC(c1ccco1)c1cc([N+](=O)[O-])c2cccnc2c1O (centres undefined)	6000 nM (active)	
CN1C(=S)SC(c2ccccc2)N(C)C1c1ccccc1 (centres undefined)		inactive
O=Nc1ccc(O)c2ncccc12	3000 nM (active)	
